ChEMBL document CHEMBL4513216, “Probing the Open Global Health Chemical Diversity Library for Multistage-Active Starting Points for Next-Generation Antimalarials” (ACS Infect Dis, 2020)
The campaign covered roughly 69,000 compounds. About 8,600 (12%) showed an effect of 50% or more. For the sample, strong results were picked, then their nearest neighbours and some compounds at random.

tested on: Plasmodium berghei; test: Screen against P. berghei liver stage (PbLuc), transformed with Luciferase, at 10uM; assay type: functional, HepG2; conditions: tested at 10 uM

Structure (SMILES)	INHIBITION
Cc1ncc2c(n1)CCN(C(C(N)=O)c1ccccc1)C2 (stereo unspecified)	-4.4%
Cc1ccc2c(n1)N(CC(C)C)CCN(S(C)(=O)=O)C2	67.2%
CCn1ccnc1CN(C)c1cc(N(C)C)ncn1	57.3%
Cc1ccc(NC2CCN(C(=O)COCC3CC3)CC2)nn1	56.6%
CCOC(=O)C1CCN(C(=O)CN2CCCC2Cc2ccccc2)CC1 (stereo unspecified)	-4.93%
O=C(NCC(c1ccccc1)N1CCOCC1)Nc1cn[nH]c1 (stereo unspecified)	-113%
Cc1nc(CN2CCCC3(CCN(c4cnn(C)c4)C3=O)C2)cs1 (stereo unspecified)	6.55%
Cc1cc(C)n(CC2CN(Cc3noc(C4CC4)n3)CCO2)n1 (stereo unspecified)	-37.7%
CCS(=O)(=O)c1ccc2c(c1)OCCO2	77.8%
CCOc1ccc(Cl)c(C(=O)NCCC(=O)Nc2ccncc2)n1	-0.44%
CCc1nc(CN(C)C2CCN(CC(=O)N(C)C)C2)no1 (stereo unspecified)	24%
Cc1ccc(CN2CC[C@H](c3nc4cccc(C(N)=O)c4[nH]3)C2)cc1	59.2%
O=C(c1ccc(F)c(Br)c1)N1CCCN2CCCC2C1 (stereo unspecified)	59.4%
Cc1cc(C)c(CNC(=O)NCCNc2ccccn2)c(=O)[nH]1	46.1%
Cn1c2c(ccc1=O)CCN(Cc1ccoc1)CC2	-93%
CN(CCn1nc2ccccn2c1=O)CC(=O)N1CCCC1	18.2%
CCN(CC)C(=O)CN1CCCC(c2nc(C)c3c(n2)N(C)CCC3)C1 (stereo unspecified)	36%
CC(C)(O)CN1CCN(C(=O)c2cccn2Cc2ccncc2)CC1	19.2%
O=c1[nH][nH]c2cn(-c3ccc(Br)cc3)c(=O)n12	46.4%
CC(C)(CNc1ccc(C#N)c(C(F)(F)F)c1)C(N)=O	-21%
Cc1cc(CN[C@@H](C)C(N)=O)c(C)s1	16.3%
Cn1ccc2ccc(C(=O)N3CCN(C(=O)N4CCOCC4)CC3)cc21	40.1%
CNS(=O)(=O)c1cccc(CNc2ncccn2)c1	50.5%

Structure (SMILES)	INHIBITION
CCC(=O)N1CCOC(c2cc(Nc3nncs3)cc(C)n2)C1 (stereo unspecified)	41%
C[C@H]1C[C@@H]2CCN(Cc3ccccn3)C[C@H]2O1	15.9%
CCc1nc(C2CCCN(C(=O)c3ccccc3Cl)C2)no1 (stereo unspecified)	42%
Fc1ccc(CN2CCO[C@H]3[C@H](OCC4CC4)CC[C@@H]32)cc1	-30.8%
CC(C)NC(=O)N1CC[C@@H](N(C)C)[C@@H]1Cc1ccccc1	0.804%
CC(C)n1cc(CN2CCCN(C(=O)CC3CCCO3)CC2)cn1 (stereo unspecified)	-4.94%
CC(=O)N1CCCN(C(=O)CCc2c(C)nc3ccnn3c2C)CC1	10%
N#Cc1ccc(C(=O)N2C[C@H](OCc3cccnc3)[C@H]3COC[C@H]32)cc1	-5.31%
O=c1c(NCCO)c(N2CCN(c3ccccc3)CC2)c1=O	29.8%
Cc1nc(CN2CCN(C(=O)CCc3nc(C(C)(C)C)no3)CC2)cs1	30.8%
O=C(c1cscn1)N1CC[C@@H]2[C@@H]1CCN2C1CCOCC1	-23.1%
COCCNC(=O)CN1CCCC1c1c(C)nn(C)c1Cl (stereo unspecified)	36.1%
CNS(=O)(=O)c1ccc(CNC(=O)C2CCCO2)cc1 (stereo unspecified)	54.3%
COc1nccnc1N1CCC2(CC1)C(=O)N(C)c1ccccc12	-55%
CCCS(=O)(=O)N1C[C@@H](Oc2ccccn2)[C@H]2OCCC[C@H]21	-21.1%
COc1cc(Cl)ccc1C(=O)NCC(=O)Nc1nccs1	-176%
CSc1ncccc1C(=O)N1C[C@@H]2CC[C@H]1CN(C(C)=O)C2	-31.1%
COc1ccccc1OC1(C(=O)O)CCN(c2ncccc2F)CC1	30.8%
Cc1ccc(C)c(OCc2cc(C(=O)N(C)CC(O)CO)no2)c1 (stereo unspecified)	10.4%
O=C(Cn1ccc2ccc(Cl)cc21)NCc1ccc(C(=O)O)cc1	-6.42%
Cc1noc(C)c1CN1CCC2(CC1)NC(=O)CC2c1cnn(C)c1 (stereo unspecified)	12.5%
CC(C)NC(=O)N1CCC2(C1)CN(c1ccsc1)C(=O)CN2C (stereo unspecified)	27.9%
Cc1cc(SCC(N)=O)nc(-c2ccc(F)cc2)n1	-6.18%

Structure (SMILES)	INHIBITION
Cc1ccc(-c2ncc(C(=O)N3CCCN4CCC[C@H]4C3)c(O)n2)cc1	15.2%
Cc1noc(C)c1CN1CC2(CCCCN2C)CC1=O (stereo unspecified)	39.3%
CC1CCc2nc(NS(=O)(=O)c3cnn(C)c3)sc2C1 (stereo unspecified)	33.4%
c1cc(-c2nn3c(CN4CCOCC4)nnc3s2)ccn1	26.7%
CC(C)c1cc(CN2CCNCC2)no1	30.8%
COCCN1C(=O)[C@@H]2CC[C@H]1CN(C(=O)COc1ccc(F)c(Cl)c1)C2	-102%
COc1ccc(C(=O)N2CC(=O)N(CC3CC3)CC(O)C2)cc1 (stereo unspecified)	42.7%
CN(C)C(=O)[C@@H]1CCO[C@@H]2CCN(CCc3ccccc3)C[C@@H]21	28.5%
CN1C(=O)[C@@H]2CC[C@H]1CN(C(=O)Nc1cccc3ccccc13)C2	-42.1%
CC(=O)Nc1ncc(S(=O)(=O)Nc2cccc(C)c2)s1	27.5%
CC[C@@H](C)[C@@H](N)C(=O)Nc1cccc(-c2cnc(N)nc2)c1	17.4%
COc1ccc(S(=O)(=O)C2CCN(C(=O)c3cc(C)cs3)CC2)cc1	65.2%
O=C(O)C1(Oc2ccc3c(c2)OCO3)CCN(C2CCOCC2)CC1	31.9%
CC(=O)N(C)CC(=O)Nc1cnc(-n2ccnc2C)nc1	95.9%
Cc1cccc2nc(CN3CCCC3Cn3cccn3)cn12 (stereo unspecified)	19.4%
O=C(c1ccoc1)N1CCO[C@]2(CCC[C@@H]2COCc2ccncc2)C1	-6.23%
CCCN1CCC(NCc2cccc(CN3CCOC(C)C3)c2)CC1 (stereo unspecified)	21.1%
Oc1cc(CNCCN2CCCCC2)nc2c(F)cccc12	13.7%
Cc1cc(N(C)C)nc(NCCn2cccn2)n1	-24.4%
Cc1cc(CNC(=O)N2CCN(C(C)c3cccnc3)CC2)c(C)o1 (stereo unspecified)	35.2%
COc1ccc(CSc2nnc(N)n2C2CC2)cc1Cl	46.3%
CCOCCCNC(=O)CCCC(=O)n1nc(C)c2ccccc21	32.2%
CCc1cnccc1C(=O)Nc1ccc(C(N)=O)nc1	25.1%

Structure (SMILES)	INHIBITION
COc1ccc(CC(=O)N2C[C@@H]3COC[C@]3(CN(C)C)C2)cc1	35.3%
CSc1ncc(Cl)c(C(=O)NC(Cc2ccccc2)C(=O)O)n1 (stereo unspecified)	36.7%
COc1cc(N2CCCC(c3ncc[nH]3)C2)ncn1 (stereo unspecified)	28.4%
Cc1nc2[nH]cnc(NCCN3CCCC3)c-2n1	29.7%
Cc1cnn(C2CCCN(C(=O)c3cc(-c4ccccc4C)n[nH]3)C2)c1 (stereo unspecified)	32%
Cc1nc(C2(O)CCCNCC2)sc1CCOc1ccc(F)c(F)c1 (stereo unspecified)	46%
CCCC12CN3CC(CCC)(CN(C1)C3c1[nH]c(=O)[nH]c(=O)c1C)C2=O (stereo unspecified)	17.1%
COc1c(C2CCCN2C(=O)c2ccco2)c(C)nn1C (stereo unspecified)	7.18%
CN1CCN(c2cc(NC(=O)Cn3ccc4ccccc43)ncn2)CC1	60.1%
CC(C)N(Cc1ccc(C#N)cc1)C(=O)NCCNc1ncccn1	55.1%
COc1ccccc1CN1C[C@@H]2COC[C@]2(COc2cccnc2)C1	-8.94%
Cc1noc(C)c1CN1CCn2c(CN3CCN(C)CC3)cnc2C1	21.6%
CCc1ccccc1C(=O)N1CCCC1CC(=O)c1cnn(C)c1 (stereo unspecified)	30.6%
Cc1cccc(=O)n1CCC(=O)N1CC[C@](C)(O)[C@H](C)C1	51.3%
Cc1cccc(NC2CCN(C(=O)Nc3cc(C)on3)CC2)n1	37.2%
COc1ccc2c(c1)OCC(CNC(=O)c1cnc(NC(C)C)nc1)C2 (stereo unspecified)	-42.8%
Cn1cc(CN2CCC[C@]3(C[C@H](Oc4ccccn4)CO3)C2)cn1	46.4%
O=C(c1ccsc1)N1CCCC(c2cc(C(F)(F)F)[nH]n2)C1 (stereo unspecified)	57.2%
CN(C)C(=O)C1CCCN1c1ccnc2ccsc12 (stereo unspecified)	1.75%
Cc1ccc(CNC(=O)c2cc(Cn3ccnc3C(C)C)[nH]n2)o1	63%
CC(C)n1nc2c(cc1=O)CN(CCOc1ccccc1C#N)CC2	12.7%
Cn1nc(C2CCN(C(=O)CN3CCCCC3)CC2)c2cccnc21	23.2%
COc1cccc(CN2C[C@H]3CC[C@H]2C3)c1OCCN1CCOCC1	-14.5%

Structure (SMILES)	INHIBITION
CC(C)N(C)Cc1cnc2n1CCN(C(=O)Cc1cccs1)C2C (stereo unspecified)	-18.5%
Cc1c(NCc2ccccc2C#N)cccc1-n1cnnn1	62.4%
CCc1ncc2c(n1)CN(CC(=O)Nc1ccc(Cl)cn1)CC2	67.2%
Cc1cc(N2CCC(N(C)Cc3cc(=O)c(O)co3)CC2)nc(C)n1	28.7%
O=C(NC1CCCCC1)N1CCn2c(nnc2C2CCCN2)C1 (stereo unspecified)	44.1%
CCc1nc(CN(C)CC(=O)NC(C)C)cs1	14.8%
Cc1cc(-c2cnc(NC3CC3)nc2-c2ccoc2)on1	3.91%
Cc1cccc(-c2nc(N)nc3c2CN(C(=O)c2cc(C)n[nH]2)C3C)c1 (stereo unspecified)	58.9%
CN(C)C(=O)NCc1ncn2c1CN(Cc1cccs1)CCC2	52.3%
CCCN(CCC)c1ncc(S(=O)(=O)c2cccc(C)c2)c(N)n1	6.29%
CCC(CN1CCCC1)n1cncc1-c1cnn(Cc2ccccc2)c1 (stereo unspecified)	3.5%
CCc1nc(C2CCCN(C(=O)c3cccc(Cl)c3)C2)no1 (stereo unspecified)	-19.9%
O=C1CN(C(=O)C2CCC3(CC2)CNC(=O)c2ccccc2O3)CCN1 (stereo unspecified)	43.6%
c1ccc(-c2nnc3sc(CCN4CCCCCC4)nn23)cc1	30.8%
CC(C)Nc1cc(N2CCCC3(CN(C)C(=O)O3)C2)ncn1 (stereo unspecified)	17.4%
O=C(c1cc(Cl)c[nH]1)N(CCCO)Cc1cccnc1	39%
CCc1nc(C2CCCN2CCCS(=O)(=O)c2ccccc2)no1 (stereo unspecified)	51.2%
COc1ncccc1CNC(=O)Nc1cc(C)nn1C	29.7%
N#Cc1cccc(CN2Cc3nccn3CC(COCC3CC3)C2)c1 (stereo unspecified)	-102%
